# An excerpt weighted towards active compounds, which were near 19% of everything screened.
# TDP1 cell CPT = growth inhibition of DT40 Tdp1-/-;hTDP1 cells with camptothecin (screen for TDP1 inhibitors); 420,000 tested, 12% active; chicken DT40 Tdp1-/-;hTDP1 cells + 20 nM CPT, ATP luminescence, 48 h; Potency, µM (series often up to 46.2 µM), most hits filed as inhibitors; AID 686979; also: nearly all actives have a fitted effect of over 55% in size
#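 Chicken DT40 Tdp1-/- cells complemented with human TDP1, 400 cells/well, exposed to compounds plus 20 nM camptothecin for at least 48 h at 37 C; viability read as ATP content by CellTiter-Glo luminescence.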
# TDP1 cell noCPT = qHTS for Inhibitors of human tyrosyl-DNA phosphodiesterase 1 (TDP1): qHTS in cells in absence of CPT; DT40 Tdp1-/- hTDP1 cells, no CPT, ATP luminescence, 48 h; Potency, µM (highest dose often 46.2 µM), hits mostly inhibitors; 420,000 tested, 15% active; AID 686978, 2013; also: nearly all actives have a fitted effect of over 55% in size
#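 Camptothecin absent (DMSO only). Human TDP1-complemented DT40 knockout cells, 400 cells/well, 37 °C for minimum 48 hr; ATP measured via CellTiter-Glo, 30 min dark incubation, luminescence.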
# KB-V1 cytotox = kills drug-selected multidrug resistant KB-V1 cells | KB-V1 MDR cells viability, CellTiter-Glo, 72 h | Potency, µM (series often up to 46.1 µM), actives largely listed as cytotoxic | 400,000 tested, 3.4% active; also: nearly all actives have a fitted effect of over 60% in size
#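 Cytotoxicity via CellTiter-Glo luminescence after 72 h compound exposure at 37 degrees C. Cells: drug-selected KB-V1 line, DMEM phenol-red free plus 10% FBS. Compounds tested at multiple concentrations; normalized data fitted to concentration-effect curves.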
# KB-3-1 cytotox = KB-3-1 parental cell cytotoxicity. 400,000 tested, 1.4% active. KB-3-1 viability, CellTiter-Glo ATP luminescence, 72 h. Potency, µM (titrated, usually from 46.1 µM), actives largely listed as cytotoxic; also: nearly all actives have a fitted effect of over 60% in size
#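 Viability of parental KB-3-1 cells, measured by CellTiter-Glo luminescence, followed a 72 h incubation at 37 °C with pinned compounds in phenol-red-free DMEM containing 10% FBS.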
# HT1080NT lethal = kills 2HG-producing HT-1080-NT fibrosarcoma cells; HT-1080-NT fibrosarcoma viability, CellTiter-Glo ATP luminescence, 48 h; Potency, µM (doses to about 46.1 µM), usual class: cytotoxic; 360,000 tested, 1.6% active; AID 686970;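 also: NT is the 2HG producing partner of a matched IDH1 knockdown line; nearly all actives have a fitted effect of over 55% in size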
#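 Toxicity toward the 2HG-producing NT line was scored as %Activity, normalised to DMSO and no-cell wells, from CellTiter-Glo luminescence after 48 hours' treatment.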
# HT1080 IDH1KD tx = HT-1080 IDH1 knockdown cell toxicity (counter line); AID 686971; Potency, µM (series often up to 46.1 µM), usual class: cytotoxic; 360,000 tested, 2% active; HT-1080 IDH1 knockdown viability, ATP luminescence, 48 h
#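 After a 2 h attachment period, IDH1KD HT-1080 cells took pin-transferred compound for 48 h at 37 °C; ATP-based luminescence after 10 min room-temperature reagent incubation reported viability.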
# Hits are given with their value; – = inactive; ? = inconclusive; · = not tested or not shown; ! = not active in a repeat. Calls follow the shape of the dose curve; as a rule, active = well fitted curve in the direction sought with a large enough effect; inconclusive = small, poorly fitted or top-dose-only effect, or another doubt; inactive = no such curve, though single readings can be large; an effect the other way counts as inactive or inconclusive.
SMILES,TDP1 cell CPT,TDP1 cell noCPT,KB-V1 cytotox,KB-3-1 cytotox,HT1080NT lethal,HT1080 IDH1KD tx
CCc1c(C)c(C#N)c2nc3ccccc3n2c1NC,–,–,–,–,–,–
Cc1cc(Nc2cccc(Cl)c2)nc(-c2ccccc2O)n1,29µM,?,–,–,–,?
CN(C)c1ccc(/C=C/c2ccc3ccccc3n2)cc1,18µM,12µM,7.3µM!,8.2µM!,?,?
COc1cccc(C(=O)NC2CC3CCCC(C2)N3CC(=O)Nc2ccccc2C(F)(F)F)c1 (stereo unspecified),?,16µM,–,?,?,?
N#C/C(=C\c1ccc(C(=O)O)cc1)c1ccccn1,–,–,–,–,–,–
CCOC(=O)C1CCN(C(=O)c2ccc3c(c2)sc2nc(-c4ccc(C)cc4)cn23)CC1,–,?,–,–,·,·
CCCC1c2ccc(C)n2CCN1C(=O)Nc1ccccc1Cl (stereo unspecified),–,21µM,–,–,–,–
CCN(CC)S(=O)(=O)c1ccc(Nc2ccc(-c3ccc4c(c3)OCCO4)nn2)cc1,5.2µM,?,–,–,?,–
COc1ccc(F)cc1C(=O)C1CCCN(Cc2ccc(Oc3ncccn3)cc2)C1 (stereo unspecified),–,?,–,–,–,–
COc1cc2c(=O)n(CCCN3CCOCC3)c(=S)[nH]c2c(OC)c1OC,5.8µM,23µM,–,–,–,–
CCC(C)n1c(SCC(=O)Nc2ccccc2C(F)(F)F)nc2ccsc2c1=O (stereo unspecified),–,–,23µM,–,–,–
CC(C)(C)c1cc(Cl)c(O)c(NC(=S)NC(=O)c2cccnc2)c1,4.61µM,6.51µM,?,–,–,?
Cc1ccccc1-c1nnc(SCC(=O)NC2CCCC2)o1,–,–,–,–,–,–
COc1ccccc1NC(=O)Cc1c(C(=O)O)[nH]c2ccc(Cl)cc12,–,–,·,·,·,·
CCn1c(CSc2nc(C)cc(C)n2)nnc1SCC(=O)Nc1nc(-c2ccccc2)cs1,20.6µM,?,?,–,–,–
CCn1c(SCC(=O)Nc2ccc3c(c2)OCO3)nnc1C(C)C,–,–,–,–,–,–
N#Cc1ccsc1NC(=O)C1CCN(S(=O)(=O)c2cccs2)CC1,–,–,–,–,–,–
COC(=O)[C@@]12CCCN1[C@H](c1ccc(SC3CCCCC3)cc1)[C@H]1C(=O)N(C)C(=O)[C@H]12,?,16.4µM,–,–,–,–
CCOc1ccc(S(=O)(=O)N2CCN(CN3C(=O)CC4(CCCC4)C3=O)CC2)cc1,–,–,–,–,–,–
Cn1ccnc1SCC(=O)c1c[nH]c2ccccc12,–,–,–,–,–,–
CCC1=C(CC2NCCc3ccccc32)CC2c3cc(OC)c(OC)cc3CCN2C1 (stereo unspecified),1.2µM,1.6µM,?,6.5µM,?,6.5µM
CC(=O)N1CCCC1c1nc2ccccc2n1Cc1ccccc1Cl (stereo unspecified),?,18µM,–,–,·,·
COc1cccc(NC(=O)CSC2=Nc3ccccc3C3=NC(CC(=O)NCc4ccc5c(c4)OCO5)C(=O)N23)c1 (stereo unspecified),?,?,–,–,·,·
C[C@@H]1CCCCO[C@H](CN(C)C(=O)c2ccccc2)[C@@H](C)CN([C@H](C)CO)C(=O)c2cc(NC(=O)NC3CCCCC3)ccc2O1,?,?,?,–,–,–
CC(C)Cn1c(=O)c(C(=O)N/N=C/c2cccc(F)c2)c(O)c2ccccc21,2.9µM,0.33µM,2.9µM,12µM,–,–
CCCC#Cc1ccc2c(c1)O[C@H](CN(C)S(=O)(=O)c1cccc(OC)c1)[C@H](C)CN([C@H](C)CO)S2(=O)=O,15µM,16µM,–,?,?,?
CN(CCNC(=O)c1ccc(CS(=O)(=O)c2c(Cl)cccc2Cl)o1)CCc1ccccc1,?,–,–,–,–,–
COc1ccc(NC(=O)COC(=O)CCCC2=NS(=O)(=O)c3ccccc3N2)cc1Cl,–,–,–,–,?,–
COc1cccc(/C=C/C(=O)c2ccc3c(c2)OCCO3)c1OC,4.1µM,?,–,–,?,?
CC1(C)CC(=O)C(C2C3=C(CC(C)(C)CC3=O)OC3=C2C(=O)CC(C)(C)C3)=C(O)C1,–,–,–,–,–,–
